The values that follow come from PubChem BioAssay (NCATS).

In test [1] the target is Alpha-galactosidase A (Homo sapiens) (UniProt P06280). As to the kind of experiment: Counterscreen for Glucocerebrosidase Inhibitors: qHTS Assay for Human alpha-Galactosidase at pH 4.5 (AID 992). Note: 0% is about no effect. In short, it runs like this: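 Steps: enzyme (2 nM final), then compound across 0.7 nM to 77 uM, then 80 uM fluorogenic galactopyranoside substrate; incubate 20 min at room temperature; quench at pH 10; measure fluorescence at 365/440 nm.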
Alpha-galactosidase A (Homo sapiens), sequence (P06280 whole entry, looked up): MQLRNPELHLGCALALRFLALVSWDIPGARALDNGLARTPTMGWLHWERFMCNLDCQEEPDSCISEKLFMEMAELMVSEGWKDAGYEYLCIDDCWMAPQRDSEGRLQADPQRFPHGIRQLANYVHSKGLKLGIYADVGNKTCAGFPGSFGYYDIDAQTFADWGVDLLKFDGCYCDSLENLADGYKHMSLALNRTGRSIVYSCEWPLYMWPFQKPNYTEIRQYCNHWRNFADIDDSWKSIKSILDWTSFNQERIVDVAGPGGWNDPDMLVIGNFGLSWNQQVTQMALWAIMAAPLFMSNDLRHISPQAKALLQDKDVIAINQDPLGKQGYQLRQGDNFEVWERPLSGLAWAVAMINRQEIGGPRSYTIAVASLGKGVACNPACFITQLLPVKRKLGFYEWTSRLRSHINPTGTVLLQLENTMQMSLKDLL
In general terms: The purpose of a counterscreen is to sort out artefacts and off-target activity.

Test [2] in a line: Cell Viability - Hek293 (AID 427;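 active = compounds whose dose-response curve shows a full or clear partial loss of cell viability, called from curve shape rather than a numeric limit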;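 note: potency is the fitted concentration of half-maximal effect; cells exposed to compound for 40 hours at 37 °C before reading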). The settings on record: qHTS. An outline of the steps: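 HEK293 cells in complete medium were exposed to compound for 40 hr at 37 °C, then cellular ATP was read by CellTiter-Glo luminescence. Data were normalized to DMSO (basal) and 100 uM tamoxifen (100% inhibition), and AC50 came from Hill fits.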
On the technique in general: Quantitative high-throughput screening tests each substance at several concentrations.

Test [3] is described as follows: Cell Viability - SK-N-SH (AID 435; calls by dose curve;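 note: potency is the fitted concentration of half-maximal effect; compound exposure lasted 40 h at 37 °C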). Particulars: SK-N-SH neuroblastoma cell viability qHTS. An outline of the steps:
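Cells seeded at 1500 per well and incubated 5 hr at 37 °C. Compound added, then 40 hr at 37 °C. CellTiter-Glo added, 20 min at room temperature, luminescence read.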

A short description of test [4]: Cell Viability - N2a (AID 540).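 Note: plate controls were DMSO alone for no effect and tamoxifen control for full effect; nearly all actives have a fitted effect of over 45% in size.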 Particulars: N2a mouse neuroblastoma cell viability; activity change, negative = cytotoxicity: at 92.2 µM (top of the series). An outline of the steps: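 CellTiter-Glo ATP luminescence, read 20 min after reagent at room temperature, reported viability following 40 h compound treatment at 37 °C. N2a mouse neuroblastoma cells seeded 1500/well; Hill equation gave AC50.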

The nature of test [5]: Cell Viability - SH-SY5Y (AID 544).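 Note: 0% = DMSO alone and -100% = 100 µM tamoxifen; nearly all actives have a fitted effect of over 55% in size.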 Particulars: SH-SY5Y neuroblastoma cell viability; viability change, negative = cytotoxic: at 92.2 µM (top of the series). In short, it runs like this:
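Cytotoxicity measured via ATP-dependent luciferase luminescence (CellTiter-Glo) following 40 h, 37 °C exposure of 1500 SH-SY5Y cells per well. Concentration-response data were fitted with the standard Hill equation to give AC50.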

Test [6] in a line: Cell Viability - LYMP2-009 (AID 968).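 Note: 0% = DMSO alone and the full-kill end = tetraoctylammonium bromide at 92 µM; nearly all actives have a fitted effect of over 55% in size.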
Test [7] can be described thus: Cell Viability - LYMP2-015 (AID 971).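 Note: 0% = DMSO only and full effect = 92 µM tetraoctylammonium bromide; nearly all actives have a fitted effect of over 55% in size.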 An outline of the steps: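 Cytotoxicity readout: decrease in intracellular ATP (CellTiter-Glo luminescence) in 2500 LYMP2-015 lymphoblastoid cells/well after 24 h compound exposure at 37 C. Concentration-response data fitted with the standard Hill equation to give AC50.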
A short description of test [8]: Cell Viability - LYMP2-017 (AID 972). Note: % is set by controls: 0 for no effect and ±100 for the full control effect; nearly all actives have a fitted effect of over 55% in size. In short, it runs like this: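 CellTiter-Glo luminescence (cellular ATP, 30 min RT) measured cytotoxicity after 24 hr compound treatment at 37 C. Cells were a human lymphoblastoid line, LYMP2-017, plated at 2500/well and incubated 5 hr first; concentration-response fitted with Hill equation for AC50.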
Test [9] can be described thus: Cell Viability - LYMP2-010 (AID 981). An outline of the steps: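 CellTiter-Glo ATP luminescence measured cytotoxicity after 24 h compound exposure at 37 C. LYMP2-010 cells were seeded at 2500/well, with tetraoctylammonium bromide as control; concentration-response curves gave AC50 values by the Hill equation.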
Test [10] in a line: Cell Viability - LYMP2-022 (AID 987). In short, it runs like this:
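Cytotoxicity read as decreased cellular ATP (CellTiter-Glo luminescence, 30 min room temperature) after 24 hours compound exposure of 2500 lymphoblastoid LYMP2-022 cells/well at 37 C. Concentration-response data fitted with standard Hill equation for AC50.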

The target in test [11] is Vitamin D3 receptor (Homo sapiens) (UniProt P11473). As to the kind of experiment: qHTS assay for small molecule antagonists of vitamin D receptor signaling (AID 588541; calls by dose curve;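 note: receptor activated by calcitriol during compound treatment; % is set by controls: 0 for no effect and ±100 for the full control effect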). An outline of the steps: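 VDR-UAS-bla HEK293T cells in 2% charcoal-stripped FBS were stimulated with 1-alpha,25-dihydroxyvitamin D3 (3 nM final) plus compound for 16 h at 37 C. The beta-lactamase CCF4 readout was normalized to 50 nM agonist and DMSO, and Hill fits gave IC50.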
Vitamin D3 receptor (Homo sapiens), sequence (P11473 whole entry, looked up): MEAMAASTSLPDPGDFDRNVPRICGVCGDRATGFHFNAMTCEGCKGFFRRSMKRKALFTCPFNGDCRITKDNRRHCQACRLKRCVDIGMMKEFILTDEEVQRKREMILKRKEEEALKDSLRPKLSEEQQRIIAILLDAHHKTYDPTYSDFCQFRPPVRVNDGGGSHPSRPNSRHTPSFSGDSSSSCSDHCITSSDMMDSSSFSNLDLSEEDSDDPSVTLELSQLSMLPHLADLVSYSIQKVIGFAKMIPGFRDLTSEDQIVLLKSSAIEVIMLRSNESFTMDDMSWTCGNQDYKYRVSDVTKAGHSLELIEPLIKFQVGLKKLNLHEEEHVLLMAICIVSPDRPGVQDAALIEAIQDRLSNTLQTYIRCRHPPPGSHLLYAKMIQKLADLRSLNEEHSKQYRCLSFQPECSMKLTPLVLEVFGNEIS

Test [12] shares this target. As to the kind of experiment: qHTS assay for small molecule agonists of vitamin D receptor signaling (AID 588543; calls by dose curve;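 note: 0% = DMSO basal and 100% = reference agonist control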). In short, it runs like this: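 qHTS in agonist mode: compound titrations stimulate a VDR-driven β-lactamase reporter in HEK293T cells over 16 h at 37 °C. Response normalized to 50 nM 1α,25-dihydroxyvitamin D3 = 100%, DMSO = 0%; Hill fitting gives EC50 and maximal response.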

A short description of test [13]: qHTS assay for small molecule agonists of the antioxidant response element (ARE) signaling pathway (AID 651741; active = well fitted activation curve with a large enough effect in the signal ratio; the % refers to the signal ratio; note: potency is the fitted concentration of half-maximal effect; for activation: % of control where 0% means no effect). An outline of the steps: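 Stably integrated ARE-beta-lactamase reporter HepG2 cells; 16 h compound incubation, 37 C; LiveBLAzer FRET substrate 2 h at room temperature; fluorescence intensity.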
In test [14] the target is Tumor necrosis factor (Homo sapiens) (UniProt P01375). As to the kind of experiment: qHTS assay to identify small molecules that stimulate Tumor Necrosis Factor-alpha (TNF-alpha) secretion (AID 651757; active = well fitted curve in the direction sought with a large enough effect in the signal ratio; the % refers to the signal ratio; note: 0% is about no effect). An outline of the steps: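 Secreted TNF-alpha quantified by TR-FRET sandwich of two labeled anti-TNF-alpha antibodies, incubated 3 hr at room temperature. Preceded by 17 hr, 37 C compound treatment of THP-1 cells at 3000 cells/well.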
Tumor necrosis factor (Homo sapiens), sequence (P01375 whole entry, looked up): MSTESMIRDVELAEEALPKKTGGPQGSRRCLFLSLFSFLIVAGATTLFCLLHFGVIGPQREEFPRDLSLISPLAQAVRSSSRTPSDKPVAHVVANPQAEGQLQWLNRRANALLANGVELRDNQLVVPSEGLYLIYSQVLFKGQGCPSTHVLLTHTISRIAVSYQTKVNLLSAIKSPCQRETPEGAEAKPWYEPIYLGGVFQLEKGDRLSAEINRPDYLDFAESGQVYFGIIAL

Test [15] in a line: qHTS assay for environmental chemicals that activate the Aryl hydrocarbon Receptor (AhR) signaling pathway (AID 651777). Note: % of control where 0% means no effect; nearly all actives have a fitted effect of over 15% in size. Particulars: 1A2-DRE human hepatoma cells, luciferase, 24 h; activation: hits give high values. An outline of the steps:
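Following a 24 hr incubation with test chemicals at 37 C and 5% CO2, 1A2-DRE human hepatoma cells received One-Glo reagent; after 30 min at room temperature, luciferase output reflected CYP1A2 induction via AhR.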

Test [16] addresses Nuclear receptor ROR-gamma (Homo sapiens) (UniProt P51449). As to the kind of experiment: qHTS assay for small molecule antagonists of the retinoid-related orphan receptor gamma (ROR-gamma) signaling pathway (AID 651802).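 Note: CHO cells with doxycycline-induced ROR-gamma expression; luciferase reporter luminescence driven by ROR response element; % is set by controls: 0 for no effect and ±100 for the full control effect; nearly all actives have a fitted effect of over 60% in size.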 In short, it runs like this:
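Luminescence (One-Glo, 30 min RT) measured 16 h after compound addition and doxycycline induction at 37C. Reporter: RORE-luciferase under TET-inducible ROR-gamma in CHO cells.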

Test [17] is described as follows: qHTS assay for small molecule agonists of the antioxidant response element (ARE) signaling pathway measured by Nrf2-dependant transcriptional activity (AID 720636; active = well fitted curve in the direction sought with a large enough effect in the repeat runs; an effect the other way counts as inactive or inconclusive;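 note: HepG2 cells with an ARE-driven luciferase reporter; % of control where 0% means no effect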). An outline of the steps: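 ONE-Glo luminescence, read 30 min after reagent addition at room temperature, reflected ARE reporter activity in HepG2 cells that had been incubated with compound for 16 hr at 37 C in 1% dialyzed FBS.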

Test [18] concerns the target Nuclear receptor subfamily 1 group I member 2 (Rattus norvegicus) (UniProt Q9R1A7). As to the kind of experiment: qHTS assay for small molecule activators of the rat pregnane X receptor (rPXR) signaling pathway (AID 651751; call rule not given here; note: 0% is about no effect). The settings on record: rPXR reporter cells, luciferase (One-Glo), 24 h.
Test [19] can be described thus: qHTS assay for small molecule activators of the human pregnane X receptor (PXR) signaling pathway (AID 720659; call rule not given here; note: 0% is about no effect).
The target of test [20] is Thyroid hormone receptor beta (Homo sapiens) (UniProt P10828). As to the kind of experiment: qHTS assay for small molecule agonists of thyroid hormone receptor beta signaling (AID 588545; calls by dose curve;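 note: 0% = DMSO only and 100% = 10 nM T3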). An outline of the steps: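 TR-UAS-bla-GripTite HEK 293 cells in medium with 2% charcoal/dextran FBS, 0.1 mM NEAA and 1 mM sodium pyruvate were treated with titrated compounds for 18 hrs at 37 C. Beta-lactamase reporter was read with CCF4 dye (ex 405, em 460/530 nm); EC50 from Hill fits.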
Thyroid hormone receptor beta (Homo sapiens), sequence (P10828 whole entry, looked up): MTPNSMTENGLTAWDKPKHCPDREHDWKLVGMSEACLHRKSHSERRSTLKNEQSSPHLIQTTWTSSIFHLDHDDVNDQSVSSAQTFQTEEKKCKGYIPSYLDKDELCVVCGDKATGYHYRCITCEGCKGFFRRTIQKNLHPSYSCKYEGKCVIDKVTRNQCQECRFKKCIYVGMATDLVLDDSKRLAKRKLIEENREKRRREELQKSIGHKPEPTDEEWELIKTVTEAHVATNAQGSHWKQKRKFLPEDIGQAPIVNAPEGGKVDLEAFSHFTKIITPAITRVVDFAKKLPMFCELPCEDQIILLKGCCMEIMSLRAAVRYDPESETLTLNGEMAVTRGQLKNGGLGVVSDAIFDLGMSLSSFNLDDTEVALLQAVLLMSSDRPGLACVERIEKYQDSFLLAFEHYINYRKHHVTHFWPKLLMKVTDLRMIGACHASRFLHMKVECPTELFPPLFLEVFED

Where “and” joins values, the source holds several entries; their conditions need not be identical. Equal values may be shown once. Values without a mark were called inactive. Inconclusive results are not listed. Calls of active or inactive are those of the source. Unless noted, calls come from the whole dose curve; as a rule, active = well fitted curve in the direction sought with a large enough effect; inconclusive = small, poorly fitted or top-dose-only effect, or another doubt; inactive = no such curve, though single readings can be large; an effect the other way counts as inactive or inconclusive.

Nuclear receptor ROR-gamma (Homo sapiens), sequence (P51449 whole entry, looked up): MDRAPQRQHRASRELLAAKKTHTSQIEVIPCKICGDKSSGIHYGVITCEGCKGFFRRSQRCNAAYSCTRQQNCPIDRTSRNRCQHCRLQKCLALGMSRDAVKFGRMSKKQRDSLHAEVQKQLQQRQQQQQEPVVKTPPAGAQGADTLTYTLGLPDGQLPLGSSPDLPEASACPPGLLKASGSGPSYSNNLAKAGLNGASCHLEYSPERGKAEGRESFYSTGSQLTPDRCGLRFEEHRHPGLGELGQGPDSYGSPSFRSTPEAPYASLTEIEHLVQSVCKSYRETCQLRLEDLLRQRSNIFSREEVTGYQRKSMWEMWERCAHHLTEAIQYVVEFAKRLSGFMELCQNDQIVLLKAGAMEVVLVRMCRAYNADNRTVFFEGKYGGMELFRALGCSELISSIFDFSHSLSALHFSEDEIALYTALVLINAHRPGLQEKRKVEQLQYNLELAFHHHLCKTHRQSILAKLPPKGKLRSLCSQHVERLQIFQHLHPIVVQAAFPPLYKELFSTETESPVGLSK
Nuclear receptor subfamily 1 group I member 2 (Rattus norvegicus), sequence (Q9R1A7 whole entry, looked up): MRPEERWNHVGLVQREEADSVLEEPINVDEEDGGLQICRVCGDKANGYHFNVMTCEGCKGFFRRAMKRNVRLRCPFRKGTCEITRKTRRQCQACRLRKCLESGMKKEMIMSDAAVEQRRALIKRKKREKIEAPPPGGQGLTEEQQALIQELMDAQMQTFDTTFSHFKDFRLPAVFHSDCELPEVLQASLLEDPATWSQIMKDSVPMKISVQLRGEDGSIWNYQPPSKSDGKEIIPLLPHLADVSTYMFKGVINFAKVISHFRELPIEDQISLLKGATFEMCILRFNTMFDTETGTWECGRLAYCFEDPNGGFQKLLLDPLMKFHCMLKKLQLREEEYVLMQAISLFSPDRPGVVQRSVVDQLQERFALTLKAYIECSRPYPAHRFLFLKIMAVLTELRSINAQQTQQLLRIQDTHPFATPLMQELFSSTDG

Take `CCCC[S@@](=N)(=O)CC[C@@H](N)C(=O)O`: the compound was classed as inactive in [1].

As for `C=C(C)[C@@H]1CC=C(C(=O)O)CC1`, the compound was called inactive in [1].

Consider `COc1c2c(nc3ccccc13)O[C@@H]([C@@](C)(O)CO)C2`, for which the compound was called inactive in test [1].

In the case of `Nc1nc(Cl)nc2c1ncn2[C@@H]1O[C@@H](COP(=O)(O)OP(=O)(O)OP(=O)(O)O)[C@@H](O)[C@H]1O`, the compound was classed as inactive in test [1].

Turning to `CC(=O)[C@@H]1CC[C@@H]2[C@@H]3CC=C4C[C@H](OS(=O)(=O)O)CC[C@@]4(C)[C@H]3CC[C@]21C`, in test [1], the compound was classed as inactive.

For the compound `OC[C@@H]1O[C@@H](n2cnc3c(NC4CCCCC4)ncnc32)[C@@H](O)[C@H]1O`, in test [1], the outcome was inactive.

`CCCCCCCCCCCCCCCC(=O)NC[C@@H](COP(=O)([O-])OCC[N+](C)(C)C)OCC`: the compound was called inactive in [1].

With `CC[C@H](C)[C@@H]1O[C@]2(CC[C@@H]1C)C[C@H]1C[C@H](CC=C(C)[C@@H](O[C@H]3C[C@H](OC)[C@H](O[C@H]4C[C@H](OC)[C@H](O)[C@H](C)O4)[C@H](C)O3)[C@@H](C)C=CC=C3CO[C@@H]4[C@@H](O)C(C)=C[C@H](C(=O)O1)[C@@]34O)O2`, the result in test [1] was inactive.

As to `C[C@@H]1C[C@@H]2[C@H]3CCC4=CC(=O)C=C[C@]4(C)[C@]3(Cl)[C@@H](O)C[C@@]2(C)[C@@]1(O)C(=O)CO`, the compound was classed as inactive in test [1].

In the case of `O=S(=O)(NCCNC/C=C\c1ccc(Br)cc1)c1cccc2cnccc12`, the result in test [1] was inactive.

On to `CN1[C@@H]2CC[C@H]1CC(NC(=O)c1nn(C)c3ccccc13)C2` (stereo partly drawn), for which, in test [1], the compound was classed as inactive.

As to `CSC(N)=NCCC[C@@H](N)C(=O)O`, in test [1], the call was inactive.

For `COc1cc2nc(N3CCN(C(=O)OCc4ccccc4)[C@H](C(=O)NC(C)(C)C)C3)nc(N)c2cc1OC`, the outcome in test [1] was inactive.

As for `Nc1c2c(nc3ccccc13)CCC[C@H]2O`, the result in [1] was inactive.

As for `Cc1ccc(C(=O)O[C@@H](C(=O)O)[C@@H](OC(=O)c2ccc(C)cc2)C(=O)O)cc1` (tested in a mixture with another compound), in test [1], the outcome was inactive.

In the case of `CN(C)C(=O)/N=N\C(=O)N(C)C`, the compound was classed as inactive in test [1].

As for `CCNC(=S)NCC`, the Potency in [2] and in test [3] was more than 92 µM each time. Also, in test [4], the activity change, negative = cytotoxicity is -22%. Also, the Potency entry in test [5], in test [6], in [7], in [8], in test [9] and in [10] was “inactive” throughout. Also, the Potency result in test [11], in test [12], in test [13], in test [14], in [16] and in test [17] was “inactive” throughout. In addition, the activation in test [15] is 1.67%. The max response in test [18] was -0.653%. Besides, the result in test [19] was inactive.

Take `CC(=O)OC1CC(C)OC(C)O1` (stereo not drawn): the values for the Potency in test [2], in test [3] and in test [13] were more than 92 µM, more than 92 µM and 61.1 µM (active), respectively. Further, the activity change, negative = cytotoxicity in test [4] is 7.5%. For the same compound, the Potency entry in test [5], in test [6], in test [7], in [8], in test [9] and in test [10] was “inactive” each time. Besides, the Potency entry in test [20], in test [14], in test [16] and in [17] was “inactive” throughout. For the same compound, in test [15], the activation was -3.53% and 1.99%. For the same compound, the max response in [18] is -2.44% and 3.14%. The compound was classed as inactive in [19].

Consider `COc1cc2c(cc1O)CC[C@@H]1[C@@H]2CC[C@@]2(C)[C@H](O)CC[C@H]12`, for which the outcome in [1] was inactive.

In the case of `COc1ccc(CCN(C)CCC[C@@](C#N)(c2cc(OC)c(OC)c(OC)c2)C(C)C)cc1OC`, the result in test [1] was inactive.

With `C[C@@H](COc1ccc(/C=C\c2ccccc2)cc1)[N+](C)(C)C`, the compound was classed as inactive in test [1].

In the case of `C[C@@H](CN1CCC(Cc2ccccc2)CC1)[C@H](O)c1ccc(O)cc1`, in [1], the outcome was inactive.

For `COC(=O)[C@](C)(N)Cc1ccc(O)cc1`, the call in test [1] was inactive.

Consider `O[C@H](CN1CCN(c2cccc(Cl)c2)CC1)C(c1ccccc1)c1ccccc1`, for which the compound was classed as inactive in [1].

Take `CCCC(=O)OC(=O)CCC`: the Potency in test [2] and in test [3] was more than 92 µM each time. In addition, the activity change, negative = cytotoxicity in [4] is -12.9%. In addition, the Potency entry in test [5], in test [6], in test [7], in [8], in test [10] and in test [20] was “inactive” in each case. Moreover, the Potency result in test [13], in test [14], in test [16] and in [17] was “inactive” in each case. Further, the activation in [15] is 0.206% and -0.322%. The max response in test [18] is -1.94% and 0.492%. Moreover, the result in test [19] was inactive.
